# Experimental data published in PubChem BioAssay (NCATS).
# Several values for one entry are separate records, joined by “and”; a condition that tells them apart may be missing. Equal entries are not always repeated. Inconclusive results are not listed. Entries that show only a call come without a potency. A number with no mark means an inactive call. Activity calls are given as the source filed them. Calls follow the shape of the dose curve; as a rule, active = well fitted curve in the direction sought with a large enough effect; inconclusive = small, poorly fitted or top-dose-only effect, or another doubt; inactive = no such curve, though single readings can be large; an effect the other way counts as inactive or inconclusive.
# Key:
# [1] = molecular target: Cellular tumor antigen p53 (Homo sapiens) (UniProt P04637); assay: Primary qHTS for small molecule compounds that upregulate eGFP-tagged delta133p53alpha (in N-terminal) cells. (AID 2060322); details: NCI-H358 eGFP-delta133p53alpha fluorescence, 24 h; activation: hits give high values; also: nearly all actives have a fitted effect of over 75% in size; also: potency is read from the fitted curve at half-maximal effect; as to activation: series mostly up to about 56 µM
# Sequence of Cellular tumor antigen p53 (Homo sapiens) (P04637 whole entry, looked up): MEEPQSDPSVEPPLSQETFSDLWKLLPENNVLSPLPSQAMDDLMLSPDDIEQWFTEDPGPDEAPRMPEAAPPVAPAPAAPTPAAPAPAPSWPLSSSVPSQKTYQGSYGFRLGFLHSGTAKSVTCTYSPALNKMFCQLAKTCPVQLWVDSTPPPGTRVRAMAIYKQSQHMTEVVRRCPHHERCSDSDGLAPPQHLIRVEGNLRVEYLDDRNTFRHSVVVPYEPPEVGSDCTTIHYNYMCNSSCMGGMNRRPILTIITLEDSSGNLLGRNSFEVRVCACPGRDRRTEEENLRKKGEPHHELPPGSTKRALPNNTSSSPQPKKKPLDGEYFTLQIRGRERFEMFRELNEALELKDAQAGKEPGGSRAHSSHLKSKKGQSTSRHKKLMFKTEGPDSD
# How it was run: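 NCI-H358 cells pre-induced 24 h with 10 ng/ml doxycycline to express N-terminal eGFP-delta133p53alpha, then dosed 24 h at 37C without doxycycline; fixed, Hoechst-stained, GFP intensity by laser scanning cytometry, normalized to DMSO (0%) and 57.5 uM 5-azacytidine (100%).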
# [2] = qHTS for Inhibitors of the Aldehyde Dehydrogenase Family (ALDH1A2, ALDH1A3, ALDH2, ALDH3A1) (AID 2061307); also: nearly all actives have a fitted effect of over 50% in size; as to potency: test system not described further here; potency is read from the fitted curve at half-maximal effect
# [3] = molecular target: Retinaldehyde dehydrogenase 3 (Homo sapiens) (UniProt P47895); assay: qHTS for Inhibitors of the Aldehyde Dehydrogenase Family (ALDH1A3) Confirmatory screens (AID 2061311); also: nearly all actives have a fitted effect of over 60% in size; also: potency is read from the fitted curve at half-maximal effect
# [4] = molecular target: Retinal dehydrogenase 2 (Homo sapiens) (UniProt O94788); assay: qHTS for Inhibitors of the Aldehyde Dehydrogenase Family (ALDH1A2) Confirmation screens (AID 2061314); also: nearly all actives have a fitted effect of over 65% in size; also: potency is read from the fitted curve at half-maximal effect
# [5] = molecular target: Aldehyde dehydrogenase 1A1 (Homo sapiens) (UniProt P00352); assay: qHTS for Inhibitors of the Aldehyde Dehydrogenase Family (ALDH1A1) Confirmatory screens (AID 2061316); also: nearly all actives have a fitted effect of over 65% in size; also: potency is read from the fitted curve at half-maximal effect
# [6] = molecular target: Retinaldehyde dehydrogenase 3 (Homo sapiens) (UniProt P47895); assay: qHTS for Inhibitors of the Aldehyde Dehydrogenase Family (ALDH1A3) Validation screen (AID 2061312); also: potency is read from the fitted curve at half-maximal effect; nearly all actives have a fitted effect of over 45% in size
# [7] = molecular target: Retinaldehyde dehydrogenase 3 (Homo sapiens) (UniProt P47895); assay: qHTS for Inhibitors of the Aldehyde Dehydrogenase Family (ALDH1A3) Primary screen (AID 2061315); also: potency is read from the fitted curve at half-maximal effect
# [8] = molecular target: Aldehyde dehydrogenase, mitochondrial (Homo sapiens) (UniProt P05091); assay: qHTS for Inhibitors of the Aldehyde Dehydrogenase Family (ALDH2) Primary screen (AID 2061308); also: nearly all actives have a fitted effect of over 55% in size
# [9] = BET inhibitor-based combinations targeting novel dependencies in MECOM-rearranged (r) AML: OCI-AML3 cell line (AID 2202232); details: Potency: OCI-AML3 viability; also: series mostly up to about 46 µM; nearly all actives have a fitted effect of over 35% in size
# How it was run: (§1)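 Each compound was tested at eleven concentrations on cells seeded at 500/well. After two days' incubation, ATP-based luminescence reported viability; responses relative to DMSO and blank wells yielded AUC and cell-line-centred Z-AUC.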
# [10] = BET inhibitor-based combinations targeting novel dependencies in MECOM-rearranged (r) AML: MV-4-11 cell line (AID 2202233); also: nearly all actives have a fitted effect of over 45% in size
# How it was run: (§2)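 First, 500 cells per well were seeded; next, drugs were pinned as 11-point doses; then plates sat 48 hr in the incubator; finally CellTiter-Glo was added and luminescence read, with AUC and Z-AUC computed.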
# [11] = BET inhibitor-based combinations targeting novel dependencies in MECOM-rearranged (r) AML: HNT-34 cell line (AID 2202234); also: nearly all actives have a fitted effect of over 35% in size
# How it was run: as §2
# [12] = BET inhibitor-based combinations targeting novel dependencies in MECOM-rearranged (r) AML: UCSD-AML1 cell line (AID 2202235); also: series mostly up to about 46 µM; nearly all actives have a fitted effect of over 40% in size
# How it was run: as §2
# [13] = BET inhibitor-based combinations targeting novel dependencies in MECOM-rearranged (r) AML: AML-191 cell line (AID 2202236; also: nearly all actives have a fitted effect of over 35% in size)
# How it was run: as §1
# [14] = BET inhibitor-based combinations targeting novel dependencies in MECOM-rearranged (r) AML: AML-194 cell line (AID 2202237; also: nearly all actives have a fitted effect of over 40% in size)
# How it was run: as §1
structure (smiles),measurement,setting,value
CC[n+]1c(/C=C/C=C2/N(C)c3ccccc3C2(C)C)sc2ccccc21,activation,[1],-26.3%
same,Potency,[2],22.5 µM (active)
same,Potency,[3],12.7 µM (active)
same,Potency,[4],12.7 µM (active)
same,Potency,[5],12.7 µM (active)
CCOC(=O)N1CCC(CN(Cc2ccc(Cl)cc2)Cc2ccc([N+](=O)[O-])s2)C1 (stereo unspecified),activation,[1],6.21%
same,Potency,[2],inactive
same,Potency,[6],10 µM (active)
same,Potency,[4],inactive
same,Potency,[7],inactive
Cc1c(Cc2ccc3ccccc3n2)c2cc(F)ccc2n1CC(=O)O,activation,[1],-10%
same,Potency,[2],3.18 µM (active)
same,Potency,[8],inactive
same,Potency,[7],inactive
CO[C@]1(NC(=O)CSC(F)F)C(=O)N2C(C(=O)O)=C(CSc3nnnn3CCO)CO[C@H]21,activation,[1],-7.53%
same,Potency,[2],inactive
same,Potency,[3],inactive
same,Potency,[4],inactive
same,Potency,[7],inactive
same,Potency,[5],14.2 µM (active)
C=CC(C)(O)CC/C=C(\C)C1CC=C(C)C(=O)O1 (stereo unspecified),activation,[1],-9.82%
same,Potency,[2],inactive
same,Potency,[8],inactive
same,Potency,[3],22.5 µM (active)
same,Potency,[7],14.1 µM (active)
COC(=O)C1=CO[C@@H](O[C@@H]2O[C@H](CO[C@@H]3O[C@H](COC(=O)/C=C/c4cc(OC)c(O)c(OC)c4)[C@@H](O)[C@H](O)[C@H]3O)[C@@H](O)[C@H](O)[C@H]2O)[C@@H]2C(CO)=CC[C@H]12,activation,[1],-14.3%
same,Potency,[8],inactive
CC1CCC2(O1)C(C)(C)CC(O[C@@H]1O[C@H](CO[C@@H]3OC[C@](O)(CO)[C@H]3O)[C@@H](O)[C@H](O)[C@H]1O)CC2(C)O (stereo partly specified),activation,[1],1.79%
same,Potency,[8],inactive
O=C(NO)c1ccc(CC(=O)N(CCO)c2ccccc2)cc1,activation,[1],-8.59% and 7.82%
same,Potency,[8],inactive
C[C@@H]1O[C@@H](O[C@H]2[C@H](O[C@H]3[C@H](O[C@H]4CC[C@@]5(C)C(CC[C@]6(C)C5CC=C5[C@@H]7CC(C)(C(=O)O)C[C@@H](O)[C@]7(C)CC[C@]56C)[C@@]4(C)CO)O[C@H](C(=O)O)[C@@H](O)[C@@H]3O)O[C@H](CO)[C@H](O)[C@@H]2O)[C@H](O)[C@H](O)[C@H]1O (stereo partly specified),activation,[1],-0.893%
same,Potency,[8],inactive
CC1=C(CCC(C)O[C@@H]2O[C@H](CO)[C@@H](O)[C@H](O)[C@H]2O)C(C)(C)CC(O)C1 (stereo partly specified),activation,[1],-7.63%
same,Potency,[8],inactive
COc1cc2c(cc1O)C1(OC)Cc3ccc4c(c3C1N(C)CC2)OCO4 (stereo unspecified),activation,[1],20.5%
same,Potency,[8],inactive
COc1cc2c(cc1O)C1(Cc3ccc4c(c3C1O)OCO4)[N+](C)([O-])CC2 (stereo unspecified),activation,[1],-8.04%
same,Potency,[8],inactive
COC(=O)C1=COC(O[C@@H]2O[C@H](CO[C@@H]3O[C@H](COC(=O)/C=C\c4ccc(O)cc4)[C@@H](O)[C@H](O)[C@H]3O)[C@@H](O)[C@H](O)[C@H]2O)C2C(CO)=CCC12 (stereo partly specified),activation,[1],33%
same,Potency,[8],inactive
O=C(CC1CC(c2ccc(F)cc2F)=NO1)N1CCOCC1 (stereo unspecified),activation,[1],1.43%
same,Potency,[8],inactive
C[C@@H]1O[C@@H](O[C@H]2[C@H](O[C@H]3CC[C@@]4(C)C(CC[C@]5(C)C4CC=C4[C@@H]6CC(C)(C)CC[C@]6(C(=O)O[C@@H]6OC[C@H](O)[C@H](O)[C@H]6O[C@@H]6O[C@@H](C)[C@H](O[C@@H]7O[C@H](CO)[C@@H](O)[C@H](O)[C@H]7O)[C@H](O)[C@H]6O)[C@H](O)C[C@]45C)C3(C)C)O[C@H](CO)[C@@H](O[C@@H]3OC[C@@H](O)[C@H](O)[C@H]3O)[C@@H]2O)[C@H](O)[C@H](O)[C@H]1O (stereo partly specified),activation,[1],-2.29%
same,"activity change, negative = inhibition",[8],-18.4% [at 11.2 µM]
CC1=CC2C(CC1OC1OC(CO)C(O)C(O)C1O)C(C)CC(=O)C2C(C)C (stereo unspecified),activation,[1],4.58%
same,Potency,[8],inactive
C=C1CC[C@@H]2[C@](C)(CO[C@@H]3O[C@H](CO)[C@@H](O)[C@H](O)[C@H]3O)CCC[C@@]2(C)[C@@H]1CCC1=CCOC1=O,activation,[1],10.7%
same,Potency,[8],inactive
COc1cc(C(CO)C(OC2OC(CO)C(O)C(O)C2O)c2ccc(O)c(OC)c2)ccc1O (stereo unspecified),activation,[1],20.5%
same,Potency,[8],inactive
O=C(O[C@H]1[C@H](Oc2ccc(O)cc2CO)O[C@H](CO)[C@@H](O)[C@@H]1O)c1ccccc1,activation,[1],-10.7%
same,Potency,[8],inactive
COc1cc(N2CCC(N3CCN(C)CC3)CC2)ccc1Nc1ncc(Cl)c(-c2c[nH]c3ccccc23)n1,Potency,[1],8.49 µM (active)
same,Potency,[8],inactive
COc1cc2c(cc1O)C1(Cc3ccc4c(c3C1=O)OCO4)N(C)CC2 (stereo unspecified),activation,[1],-7.63%
same,Potency,[8],inactive
O=C(O)CCc1nccc2c1[nH]c1ccccc12,activation,[1],8.93%
same,Potency,[8],inactive
CC(C)n1nc(C#Cc2ccccc2)c2c(N)ncnc21,activation,[1],25%
same,Potency,[8],inactive
OC[C@H]1O[C@@H](OCc2ccccc2)[C@H](O)[C@@H](O)[C@@H]1O,activation,[1],-9.16%
same,Potency,[8],inactive
O=C(c1ccc(C#Cc2cccc(F)c2)cn1)N1CC2CC2C1 (stereo unspecified),activation,[1],-1%
same,Potency,[8],inactive
COC(CCc1ccc(O)cc1)CC(=O)CCc1ccc(O)cc1 (stereo unspecified),activation,[1],7.63%
same,Potency,[2],inactive
same,Potency,[7],inactive
same,Potency,[5],inactive
COc1cc(/C=C/C(=O)O[C@H]2[C@H](O)[C@@H](CO)O[C@@]2(CO)O[C@H]2O[C@H](CO)[C@@H](O)[C@H](O)[C@H]2O)ccc1O,activation,[1],16%
same,Potency,[8],inactive
COC(=O)C1=CO[C@@H](O[C@@H]2O[C@H](CO)[C@@H](O)[C@H](O)[C@H]2O)[C@@H]2[C@@H](C)[C@@H](O)C[C@H]12,activation,[1],-11.5%
same,Potency,[8],inactive
CC(/C=C/C1(O)C(C)CC(O)CC1(C)C)OC1OC(CO)C(O)C(O)C1O (stereo unspecified),activation,[1],-12.2%
same,Potency,[8],inactive
CC(C/C=C/C(C)(C)O)C1CCC(C)(O)C(O)C1 (stereo unspecified),activation,[1],-11.5%
same,Potency,[8],inactive
CNS(=O)(=O)c1ccccc1Nc1nc(Nc2ccc(N3CCN(C)CC3)cc2OC)ncc1Br,Potency,[1],9.53 µM (active)
same,Potency,[8],inactive
CC1CCC2C(C(=O)O)=COC(O[C@@H]3O[C@H](CO)[C@@H](O)[C@H](O)[C@H]3O)C12 (stereo partly specified),activation,[1],-3.57%
same,Potency,[8],inactive
COc1cc(C[C@H]2COC(=O)[C@@H]2Cc2ccc(O)c(OC)c2)ccc1O,activation,[1],-18.8%
same,Potency,[8],inactive
CC1(C)CC[C@]2(CO[C@@H]3O[C@H](CO)[C@@H](O)[C@H](O)[C@H]3O)[C@@H](O)C[C@]3(C)C(=CCC4[C@@]5(C)CC[C@H](O[C@@H]6O[C@H](CO[C@@H]7O[C@H](CO[C@@H]8OC[C@@H](O)[C@H](O)[C@H]8O)[C@@H](O)[C@H](O)[C@H]7O)[C@@H](O)[C@H](O)[C@H]6O)C(C)(C)C5CC[C@]43C)[C@@H]2C1 (stereo partly specified),activation,[1],-2.68%
same,Potency,[8],inactive
Cn1c(N2CCCCS2(=O)=O)nc(C(=O)NCc2ccc(F)cc2)c(O)c1=O,activation,[1],0.955%
same,Potency,[2],12.7 µM (active)
same,Potency,[7],inactive
same,Potency,[5],inactive
O=C(OC[C@H]1O[C@@H](Oc2ccccc2CO)[C@H](O)[C@@H](O)[C@@H]1O)c1ccccc1,activation,[1],7.63%
same,Potency,[8],inactive
O=C(O)/C=C/c1cc2c(cc1O[C@@H]1O[C@H](CO)[C@@H](O)[C@H](O)[C@H]1O)OCO2,activation,[1],9.92%
same,Potency,[8],inactive
COc1cc(C(=O)O)ccc1OC1OC(CO)C(O)C(O)C1O (stereo unspecified),activation,[1],10.7%
same,Potency,[8],inactive
C=C1CC2OC(=O)C(=C)C2C(O)/C=C(\C)CCC1O (stereo unspecified),Potency,[1],26.9 µM (active)
same,Potency,[8],inactive
COc1cc2c(cc1NS(=O)(=O)c1ccc(Br)cc1C)n(C)c(=O)n2C,activation,[1],-22.3%
same,Potency,[2],inactive
same,Potency,[6],31.6 µM (active)
same,Potency,[4],20.1 µM (active)
same,Potency,[5],inactive
COc1cc(C2c3cc4c(c(O)c3CC(CO)C2C(=O)O)OCO4)cc(OC)c1O (stereo unspecified),activation,[1],9.82%
same,Potency,[8],inactive
O=C(NNc1ccccc1)c1ccncc1,activation,[1],-8.33%
same,Potency,[2],inactive
same,Potency,[4],inactive
same,Potency,[5],inactive
same,Potency,[9],inactive
same,Potency,[10],inactive
same,Potency,[11],inactive
same,Potency,[12],inactive
same,Potency,[13],inactive
same,Potency,[14],inactive
CC(NCc1ccc(OCc2cccc(F)c2)cc1)C(N)=O (stereo unspecified),activation,[1],-7.16%
same,Potency,[8],inactive
